# Experimental data reported in ChEMBL document CHEMBL1961873, “Compounds: GSK PKIS; Assays: Nanosyn kinase panel” (2012).
# Values joined by “and” are separate entries in the source; they are usually repeats but may differ in a detail not shown here. Equal entries are not always repeated.
# Legend:
# [1] = molecular target: Casein kinase I isoform gamma-2 (Homo sapiens) (UniProt P78368); conditions: at 1 µM
# [2] = molecular target: Casein kinase I isoform gamma-3 (Homo sapiens) (UniProt Q9Y6M4); conditions: at 0.1 µM
# Casein kinase I isoform gamma-3 (Homo sapiens), sequence (Q9Y6M4 whole entry, looked up, canonical isoform): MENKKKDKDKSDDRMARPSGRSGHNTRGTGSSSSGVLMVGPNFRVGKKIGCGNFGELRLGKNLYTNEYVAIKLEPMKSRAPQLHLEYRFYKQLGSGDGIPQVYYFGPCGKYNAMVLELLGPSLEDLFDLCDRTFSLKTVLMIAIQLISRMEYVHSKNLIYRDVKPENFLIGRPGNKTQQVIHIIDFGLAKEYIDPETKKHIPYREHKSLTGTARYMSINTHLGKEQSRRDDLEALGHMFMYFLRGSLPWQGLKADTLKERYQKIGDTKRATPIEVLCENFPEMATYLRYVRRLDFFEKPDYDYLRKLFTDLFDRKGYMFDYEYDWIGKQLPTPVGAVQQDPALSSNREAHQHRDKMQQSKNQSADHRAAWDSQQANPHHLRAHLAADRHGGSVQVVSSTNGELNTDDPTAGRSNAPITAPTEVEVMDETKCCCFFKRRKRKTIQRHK
# [3] = molecular target: Casein kinase I isoform gamma-3 (Homo sapiens) (UniProt Q9Y6M4); conditions: at 1 µM
# [4] = molecular target: Cyclin-dependent kinase 1 (Homo sapiens) (UniProt P06493); conditions: at 0.1 µM
# Cyclin-dependent kinase 1 (Homo sapiens), sequence (P06493 whole entry, looked up): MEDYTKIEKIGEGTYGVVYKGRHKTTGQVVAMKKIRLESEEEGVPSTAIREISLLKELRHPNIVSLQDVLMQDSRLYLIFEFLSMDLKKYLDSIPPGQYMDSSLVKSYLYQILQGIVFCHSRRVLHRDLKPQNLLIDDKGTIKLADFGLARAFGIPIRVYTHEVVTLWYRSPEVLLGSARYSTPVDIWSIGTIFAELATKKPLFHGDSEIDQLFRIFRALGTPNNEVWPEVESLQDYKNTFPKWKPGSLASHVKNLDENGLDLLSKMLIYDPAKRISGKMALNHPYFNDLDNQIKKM
# [5] = molecular target: Cyclin-dependent kinase 1 (Homo sapiens) (UniProt P06493); conditions: at 1 µM
# [6] = molecular target: Cyclin-dependent kinase 2 (Homo sapiens) (UniProt P24941); conditions: at 0.1 µM
# [7] = molecular target: Cyclin-dependent kinase 2 (Homo sapiens) (UniProt P24941); conditions: at 1 µM
# [8] = molecular target: Cyclin-dependent kinase 2 (Homo sapiens) (UniProt P24941); conditions: at 0.1 µM; remark: listed apart in the source
# [9] = molecular target: Cyclin-dependent kinase 2 (Homo sapiens) (UniProt P24941); conditions: at 1 µM; remark: listed apart in the source
# [10] = molecular target: T1, CDK3/Cyclin E (Homo sapiens) (UniProt P24864+Q00526); conditions: at 0.1 µM
# T1 sequence (P24864 whole entry, looked up): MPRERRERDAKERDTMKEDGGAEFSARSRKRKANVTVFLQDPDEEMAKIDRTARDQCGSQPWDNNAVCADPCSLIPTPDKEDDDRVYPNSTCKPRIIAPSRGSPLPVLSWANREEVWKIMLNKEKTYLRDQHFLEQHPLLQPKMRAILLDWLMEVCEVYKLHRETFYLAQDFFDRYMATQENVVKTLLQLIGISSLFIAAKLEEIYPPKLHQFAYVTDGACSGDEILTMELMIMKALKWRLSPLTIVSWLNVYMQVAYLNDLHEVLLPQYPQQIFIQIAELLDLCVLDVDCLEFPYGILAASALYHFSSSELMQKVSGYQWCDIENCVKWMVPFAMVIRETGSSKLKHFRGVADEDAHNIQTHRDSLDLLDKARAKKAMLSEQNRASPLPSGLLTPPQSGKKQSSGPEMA
# T1 sequence (Q00526 whole entry, looked up): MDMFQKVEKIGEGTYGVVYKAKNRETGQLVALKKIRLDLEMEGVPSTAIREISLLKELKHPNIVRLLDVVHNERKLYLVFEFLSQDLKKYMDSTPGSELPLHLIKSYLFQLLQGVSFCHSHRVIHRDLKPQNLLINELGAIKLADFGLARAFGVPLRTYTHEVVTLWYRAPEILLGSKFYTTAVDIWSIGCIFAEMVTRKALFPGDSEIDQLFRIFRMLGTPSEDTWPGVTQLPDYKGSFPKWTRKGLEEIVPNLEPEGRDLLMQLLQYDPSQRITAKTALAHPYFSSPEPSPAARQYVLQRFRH
# [11] = molecular target: T1, CDK3/Cyclin E (Homo sapiens); conditions: at 1 µM
# [12] = molecular target: Cyclin-dependent kinase 4 (Homo sapiens) (UniProt P11802); conditions: at 0.1 µM
# Cyclin-dependent kinase 4 (Homo sapiens), sequence (P11802 whole entry): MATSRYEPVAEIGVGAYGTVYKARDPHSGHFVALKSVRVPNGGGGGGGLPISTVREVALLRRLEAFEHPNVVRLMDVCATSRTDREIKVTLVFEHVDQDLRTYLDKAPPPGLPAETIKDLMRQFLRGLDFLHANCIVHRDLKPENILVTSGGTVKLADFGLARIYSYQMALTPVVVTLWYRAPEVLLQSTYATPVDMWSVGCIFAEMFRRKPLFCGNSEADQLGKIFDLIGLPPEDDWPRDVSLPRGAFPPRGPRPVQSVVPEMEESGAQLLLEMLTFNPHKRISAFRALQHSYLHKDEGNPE
# [13] = molecular target: Cyclin-dependent kinase 4 (Homo sapiens) (UniProt P11802); conditions: at 1 µM
# [14] = molecular target: Cyclin-dependent kinase 5 (Homo sapiens) (UniProt Q00535); conditions: at 0.1 µM
# Cyclin-dependent kinase 5 (Homo sapiens), sequence (Q00535 whole entry, looked up): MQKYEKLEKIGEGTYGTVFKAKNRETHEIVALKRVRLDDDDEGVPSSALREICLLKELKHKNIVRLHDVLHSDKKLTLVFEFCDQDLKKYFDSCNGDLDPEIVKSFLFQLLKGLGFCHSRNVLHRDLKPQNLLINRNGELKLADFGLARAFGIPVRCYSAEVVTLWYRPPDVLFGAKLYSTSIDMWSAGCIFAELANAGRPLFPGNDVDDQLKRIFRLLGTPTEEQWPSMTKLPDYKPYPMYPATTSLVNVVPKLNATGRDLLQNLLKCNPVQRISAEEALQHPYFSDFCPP
# [15] = molecular target: Cyclin-dependent kinase 5 (Homo sapiens) (UniProt Q00535); conditions: at 1 µM
# [16] = molecular target: Cyclin-dependent kinase 6 (Homo sapiens) (UniProt Q00534); conditions: at 0.1 µM
# Cyclin-dependent kinase 6 (Homo sapiens), sequence (Q00534 whole entry): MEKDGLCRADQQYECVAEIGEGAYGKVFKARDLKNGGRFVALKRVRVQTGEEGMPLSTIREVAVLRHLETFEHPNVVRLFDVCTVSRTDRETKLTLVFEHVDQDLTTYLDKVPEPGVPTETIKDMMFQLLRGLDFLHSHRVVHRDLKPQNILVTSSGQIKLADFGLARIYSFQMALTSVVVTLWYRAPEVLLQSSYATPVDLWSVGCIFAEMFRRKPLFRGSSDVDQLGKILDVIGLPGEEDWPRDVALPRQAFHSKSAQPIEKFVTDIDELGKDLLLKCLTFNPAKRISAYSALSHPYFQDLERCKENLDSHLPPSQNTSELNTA
# [17] = molecular target: Cyclin-dependent kinase 6 (Homo sapiens) (UniProt Q00534); conditions: at 1 µM
# [18] = molecular target: Dual specificity protein kinase CLK2 (Homo sapiens) (UniProt P49760); conditions: at 0.1 µM
# Dual specificity protein kinase CLK2 (Homo sapiens), sequence (P49760 whole entry, looked up): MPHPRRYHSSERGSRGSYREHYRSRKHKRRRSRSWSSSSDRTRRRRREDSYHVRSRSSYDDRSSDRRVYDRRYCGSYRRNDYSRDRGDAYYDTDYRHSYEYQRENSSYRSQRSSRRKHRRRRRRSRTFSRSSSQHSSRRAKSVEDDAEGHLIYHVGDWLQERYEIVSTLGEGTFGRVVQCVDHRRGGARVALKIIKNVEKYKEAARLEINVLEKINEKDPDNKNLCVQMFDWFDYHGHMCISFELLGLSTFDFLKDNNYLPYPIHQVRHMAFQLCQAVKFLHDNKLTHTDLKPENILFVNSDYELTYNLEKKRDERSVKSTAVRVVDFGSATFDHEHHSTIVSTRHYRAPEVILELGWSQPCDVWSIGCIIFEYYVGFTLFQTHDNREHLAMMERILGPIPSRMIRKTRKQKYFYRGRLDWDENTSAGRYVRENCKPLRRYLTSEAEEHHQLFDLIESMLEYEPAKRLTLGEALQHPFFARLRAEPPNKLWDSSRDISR
# [19] = molecular target: Dual specificity protein kinase CLK2 (Homo sapiens) (UniProt P49760); conditions: at 1 µM
# [20] = molecular target: Dual specificity protein kinase CLK3 (Homo sapiens) (UniProt P49761); conditions: at 0.1 µM
# Dual specificity protein kinase CLK3 (Homo sapiens), sequence (P49761 whole entry, looked up): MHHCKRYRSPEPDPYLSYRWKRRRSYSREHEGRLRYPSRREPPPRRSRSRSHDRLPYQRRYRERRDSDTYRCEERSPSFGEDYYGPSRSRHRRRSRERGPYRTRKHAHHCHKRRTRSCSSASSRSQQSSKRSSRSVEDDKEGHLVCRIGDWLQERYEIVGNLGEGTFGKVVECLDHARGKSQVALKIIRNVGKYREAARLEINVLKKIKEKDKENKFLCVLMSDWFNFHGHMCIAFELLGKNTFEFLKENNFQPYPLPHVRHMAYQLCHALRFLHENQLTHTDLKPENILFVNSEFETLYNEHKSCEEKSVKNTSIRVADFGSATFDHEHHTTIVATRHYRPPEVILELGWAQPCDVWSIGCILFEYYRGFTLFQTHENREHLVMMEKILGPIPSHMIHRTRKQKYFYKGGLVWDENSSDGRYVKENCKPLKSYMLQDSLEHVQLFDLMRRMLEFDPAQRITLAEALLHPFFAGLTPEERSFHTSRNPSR
# Casein kinase I isoform gamma-2 (Homo sapiens), sequence (P78368 whole entry, looked up, canonical isoform): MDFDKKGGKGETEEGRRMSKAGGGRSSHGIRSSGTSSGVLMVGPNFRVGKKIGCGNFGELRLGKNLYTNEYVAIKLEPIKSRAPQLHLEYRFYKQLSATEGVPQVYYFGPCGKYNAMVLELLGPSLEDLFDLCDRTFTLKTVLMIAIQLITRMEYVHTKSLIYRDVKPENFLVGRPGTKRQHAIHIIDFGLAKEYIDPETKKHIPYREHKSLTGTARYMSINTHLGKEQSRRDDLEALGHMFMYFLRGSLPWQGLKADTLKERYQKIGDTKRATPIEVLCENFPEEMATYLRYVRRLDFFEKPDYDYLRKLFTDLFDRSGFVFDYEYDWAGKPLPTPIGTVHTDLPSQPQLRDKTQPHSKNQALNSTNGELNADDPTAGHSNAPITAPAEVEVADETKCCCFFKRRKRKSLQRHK
SMILES,inhibition [1],inhibition [2],inhibition [3],inhibition [4],inhibition [5],inhibition [6],inhibition [7],inhibition [8],inhibition [9],inhibition [10],inhibition [11],inhibition [12],inhibition [13],inhibition [14],inhibition [15],inhibition [16],inhibition [17],inhibition [18],inhibition [19],inhibition [20]
Cc1cc(O)cc(C)c1/C=C/c1cncc(C(=O)OC(C)(C)C)c1,3.13%,2.26%,3.16%,0.41%,3.26%,1.03%,0.25%,2.66%,6.74%,0.28%,1.16%,2.59%,3.59%,0.74%,2.53%,3.38%,5.01%,0.65%,0.81%,3.45%
COc1cc(N2CCN(C(C)C)CC2)ccc1Nc1nc(Nc2cccc(F)c2C(=O)O)c2cc[nH]c2n1,4.83%,1.83%,4.22%,1.3%,1.51%,1.99%,5.79%,4.11%,4.66%,4.48%,-1.26%,2.63%,2.75%,1.71%,2.09%,5.01%,4.74%,5.61%,41%,3.73%
CNC(=O)c1cncc(/C=C/c2ccccc2C)c1,2.72%,2.23%,3.55%,1.72%,7.81%,1.87%,11%,12%,16.4%,7.08%,0.23%,1.9%,7.47%,4.11%,10.4%,3.69%,4.46%,2.83%,2.46%,1.79%
COc1ccc2ncn(-c3cc(O[C@H](C)c4ccccc4C(F)(F)F)c(C(N)=O)s3)c2c1,-0.54%,-1.87%,0.68%,0.65%,3.45%,1.04%,0.96%,-0.81%,1.48%,1.1%,-1.57%,0.47%,2.89%,0.13%,1.21%,-4.17%,-1.08%,0.34%,5.08%,-0.05%
COc1cc(N2CCN(C(C)C)CC2)ccc1Nc1nc(Nc2cccc3ncccc23)c2cc[nH]c2n1,-1.47%,-2.11%,0.2%,1.38%,4.94%,1.96%,3.44%,2.69%,4.49%,1.33%,-2.06%,-0.07%,1.11%,1.69%,4.66%,1.04%,8.48%,4.18%,20.7%,-0.15%
N#Cc1cccc(Nc2ncc(-c3ccccc3)o2)c1,2.13%,1.94%,4.11%,2.78%,17.1%,6.59%,44.4%,7.57%,40.1%,10.1%,40.2%,3.86%,26.7%,4.45%,30.5%,21.9%,63%,1.44%,9.1%,1.7%
CC1=C(C(=O)Nc2ccc3[nH]nc(C)c3c2)C(c2ccc(C(F)(F)F)cc2)CC(=O)N1 (stereo not given),3.14%,2.16%,2.2%,1.96%,6.87%,2.54%,6.05%,2.66%,6.67%,0.4%,1.51%,4.22%,7.29%,2.58%,6.22%,7.14%,10.2%,1.85%,9.04%,2.28%
CS(=O)(=O)Nc1ccc(-c2ccc3c(NC(=O)C4CC4)n[nH]c3c2)cc1,4.11%,4.47%,2.66%,0.29%,3.65%,2.2%,6.28%,2.71%,5.01%,0.71%,6.25%,2.19%,6.78%,0.45%,1.18%,7.5%,36.3%,0.87%,3.05%,1.51%
O=C(Nc1n[nH]c2nnc(-c3cccnc3)cc12)C1CC1,-0.48%,-0.12%,0.24%,33.3%,72.5%,65.5%,91.2%,38.9%,75.3%,35.9%,81.4%,13.7%,56.1%,27.2%,69.2%,19.7%,64.6%,5.98%,43.4%,0.24%
Nc1nonc1-c1nc2cnccc2n1C1CC1,3.78% and -0.61%,3.26% and -1.06%,2.82% and 0.84%,1.19% and -3.89%,8.14% and 3.98%,5% and 1.12%,28% and 29.5%,5.56% and 1.64%,23.7% and 19.1%,3.57% and 1.86%,4.03% and 3.32%,1.99% and -2.13%,2.95% and -0.61%,3.26% and -1.62%,16.6% and 12.1%,0.11% and -4.39%,1.22% and -0.23%,0.67% and 3.19%,17% and 19%,1.8% and -2.05%
CCOc1ccc2c(-c3ccnc(Nc4cc(OC)cc(C(F)(F)F)c4)n3)cnn2n1,2.72%,-2.09%,2.37%,2.86%,12.1%,2.24%,12.5%,1.37%,11.9%,3.56%,3.56%,1.15%,6.68%,2.44%,9.18%,2.68%,7.59%,81.2%,96.3%,3.69%
OCCCNc1nccc(-c2c(-c3ccc(F)cc3)nn3cc(C(F)(F)F)ccc23)n1,4.56%,1.62%,7.33%,1.54%,2.59%,0.91%,-3.65%,0.52%,3.87%,1.49%,0.86%,0.94%,3.36%,2.06%,3.96%,1.79%,5.92%,0.1%,1.15%,0.35%
COc1ccc(Nc2ncc(-c3ccccc3)o2)cc1OC,4.12%,-0.65%,3.3%,8.02%,29.9%,8.91%,31.6%,7.2%,27.6%,6.29%,22.2%,5.15%,14%,11.1%,45.7%,-1.71%,23.4%,0.23%,5.9%,2%
COc1ccccc1-c1cc(/C=C2\C(=O)Nc3ncc(Br)cc32)cc(Br)c1O,6.34%,4.08%,3.37%,3.53%,5.31%,2.84%,-1.47%,7.89%,9.34%,5.76%,1.11%,5.08%,7.62%,4.84%,4.91%,1.08%,6.64%,1.63%,5.09%,2.35%
